PfG6PD inh = PfG6PD (Plasmodium falciparum) enzyme inhibition | PfGluPho enzyme, NADPH resazurin-diaphorase fluorescence | hit rate 0.78% among 350,000 | inhibition, % at 20 µM;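 active means inhibition reaching at least a set limit at 20 µM in the primary screen, cut at about 59% in these data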
CRFR2-BP ag = CRF-BP/CRF-R2 complex agonism; HEK293 CRF-R2/CRF-BP, calcium dye fluorescence (FLIPR); percent of saturating CRF peptide response; activation, % at 13.2 µM; hit rate 0.46% among 350,000; AID 588473;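 active means activation of at least 50%, plus an integration ratio under a set limit after plate pattern correction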
aDG glyco act = alpha-DG glycosylation activation. Pro5-aDG cells, alpha-DG glycosylation AlphaScreen (IIH6); 0% Pro5, 100% B10-LARGE cell signal. activation, % at 10 µM. hit rate 0.22% among 360,000. AID 624168;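 active means activation of at least 8% versus controls, or a plate z-score of at least 8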;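 further: Pro5 are CHO cells carrying HIG-tagged alpha-DG that lacks glycosylation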
Cardio protect = protects H9c2 cardiomyocytes from peroxide injury. AID 588492. H2O2 injury protection, ATPLite, 2 h. hit rate 0.63% among 360,000. protection from H2O2 cell death, % at 20 µM;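 active means compounds giving at least 50% protection of heart cells from peroxide-induced death in the single-dose screen, raw or plate-pattern-corrected value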
CRFR2-BP antag = CRF-BP/CRF-R2 complex antagonism. HEK293 CRF-R2/CRF-BP, CRF-induced calcium fluorescence. inhibition, % at 11.8 µM. hit rate 0.59% among 350,000;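 active means inhibition of the ligand-induced calcium signal above about 50% at the single tested concentration, limit read from the data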
FAS-TE inh = FAS thioesterase (human) inhibition | P49327 | recombinant FAS-TE, OMFH fluorogenic substrate, fluorescence endpoint | inhibition, % at 15 µM | hit rate 0.67% among 360,000;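 active means compounds whose normalised, plate-corrected inhibition of enzyme fluorescence in the single-dose primary screen is 50% or more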
Large screens that a line does not name were inactive. Compounds with a hit are over-represented: about 3.2% of the library has one in this group of screens.

CC(C)(C)c1ccc(-c2nnc3sc(-c4ccccn4)nn23)cc1	none
CCOC(=O)c1cc(NC(=O)Nc2cc(C)ccn2)c(C)nc1C	CRFR2-BP antag 113
CCCCCCOC(=O)C[N+](C)(C)CCOC1CC2CCC1(C)C2(C)C (stereo unspecified)	none
Cc1ccccc1/C=N/NC(=O)CSc1nc2ccccc2o1	none
O=C(CN1C(=O)COc2ccccc2C1=O)c1ccc2c(c1)OCCO2	none
Cc1ccccc1N=Cc1cccc(O)c1O	Cardio protect 58
N#Cc1c(C(F)(F)F)cc(-c2ccccc2)nc1SCc1nc(N)nc(N2CCOCC2)n1	CRFR2-BP ag 68.9
Cc1ccc(CC(=O)NCCCc2ccccc2)cc1	CRFR2-BP antag 60
C=CCn1c(O)c(C(CC)=Nc2ccccc2NC(=O)CC)c(=O)[nH]c1=O	CRFR2-BP antag 76.3
CCOC(=O)Nc1cc2c(cc1[N+](=O)[O-])-c1ccccc1C2=O	none
O=C(Cn1ccc(NC(=O)OCc2ccccc2)nc1=O)NCCc1c[nH]c2ccccc12	none
COc1ccccc1C(=O)Nc1nc2ccccc2s1	none
Cc1cc(C(=O)N/N=C/c2c(C)[nH]n(-c3ccccc3)c2=O)n[nH]1	none
O=C(NCc1cccc(Cl)c1)c1ccc(-n2ccnc2)c2ccoc12	none (no result: PfG6PD inh, CRFR2-BP ag, CRFR2-BP antag)
NS(=O)(=O)c1ccc(NC(=O)CSc2nnc(COc3ccccc3Cl)n2C2CC2)cc1	CRFR2-BP antag 63
CC(C)CC(=O)Nc1nnc(S(=O)(=O)N(C)Cc2ccco2)s1	none
COC(=O)C1=C(C(=O)OC)[C@@H]2N(Cc3ccccc3)c3ccccc3[C@@]23C[C@@H](C(=O)OC)N(C(=O)c2ccc(Br)cc2)C3=N1	FAS-TE inh 84
CC(C)C(Sc1nc(-c2ccccc2)cc(-c2ccccc2)c1C#N)C(=O)O (stereo unspecified)	CRFR2-BP antag 68
Cc1ccccc1Cn1ccc(NC(=O)CCSc2nc(-c3ccco3)cc(C(F)(F)F)n2)n1	none
C/C(=N\NC(=O)c1c(Br)c(C)nn1C)c1ccc(NC(=O)c2ccoc2C)cc1	Cardio protect 52
Cc1ccnc(NC(=O)CCC(=O)N(CC(=O)NC2CCCCC2)CC2CCCO2)c1 (stereo unspecified)	none
Cc1cccc(NC(=O)CN2CCOCC2)c1C	none
COc1ccc(NC(=O)C(OC(=O)c2cnc(C)cn2)c2ccccc2)cc1Cl (stereo unspecified)	none
CCn1cc(CN2CCC(Oc3ccc(C(=O)N4CCCCC4)cc3)CC2)cn1	none
CCN(CC)CC(=O)Nc1ccc(-c2ccc(NC(=O)CN(CC)CC)c(OC)c2)cc1OC	none
Cn1c(=O)[nH]c(=O)c2c1nc(NCCc1ccccc1)n2CC(O)COc1ccccc1 (stereo unspecified)	Cardio protect 59.5
CCN1CCN(c2ccc(S(=O)(=O)N3CCOCC3)cc2NC(=O)c2cc(Cl)nc3ccccc23)CC1	CRFR2-BP antag 82
CCCCOCCCNC(=O)C[C@@H]1C[C@@]2(C(=O)OC)CC(C)(C)CC=C2N(Cc2ccc3c(c2)OCO3)C1=O	none (no result: PfG6PD inh, CRFR2-BP ag, Cardio protect, CRFR2-BP antag, FAS-TE inh)
O=C1NCC(Nc2ccc(Br)cc2)C(=O)N1 (stereo unspecified)	none
CCc1nc2c(OCC3CCCCC3)cccn2c1N(C)C(=O)c1ccc(C)cc1	none (no result: PfG6PD inh, CRFR2-BP ag, CRFR2-BP antag)
CC/C(=N/N=C(/CC)c1ccc(O)cc1)c1ccc(O)cc1	none
COc1ccc(/C=C2/SC(=S)N(c3ccc(S(=O)(=O)Nc4nccs4)cc3)C2=O)cc1	none
O=C(CCC(=O)N1CCN(C2CCCCC2)CC1)Nc1nnc(C(F)(F)F)s1	Cardio protect 65
COc1ccc(-c2ccc3c(c2)S(=O)(=O)c2cccc(C(=O)NC[C@@H]4CCCO4)c2C3=O)cc1OC	Cardio protect 63
COc1ccc(NC(=O)N2CCC(n3cnc4ccccc43)CC2)cc1	none
Cc1ccc(C)c(S(=O)(=O)/N=C2\C=C(NS(=O)(=O)c3ccccc3)C(=O)c3ccccc32)c1	none
O=C1OC(Nc2ncccn2)c2ccccc21 (stereo unspecified)	none
COc1ccc(CCNC(=O)CCCN2C(=O)C(c3ccccc3)Oc3cccnc32)cc1OC (stereo unspecified)	none
Cc1cnc(C(=O)OCC(=O)Nc2cc(-c3ccccc3)nn2-c2ccccc2)cn1	none
COc1ccc(CC(=O)NC(=S)Nc2cccc(C)c2)cc1	CRFR2-BP ag 58.4
O=[N+]([O-])/C(C(Cl)=C(Cl)Cl)=C(/NC1CC1)Sc1ccccc1	CRFR2-BP antag 56
CC(C(=O)O)N(c1ccccc1Cl)S(C)(=O)=O (stereo unspecified)	none
O=c1/c(=C/c2ccc(O)c([N+](=O)[O-])c2)sc2nc3ccccc3n12	none
Cc1cccc(NC(=O)CCC(=O)N/N=C/c2ccc(O)cc2O)c1	Cardio protect 69
CC(C)CN(CC(C)C)C(=O)CCCC(=O)N(CC(C)C)CC(C)C	CRFR2-BP antag 52.5
COc1cc(NC(=O)c2ccccc2)c(OC)cc1NC(=O)CN1CCN(c2ccccn2)CC1	Cardio protect 50.5
[O-]c1c[n+](-c2ccc(-[n+]3cc([O-])on3)cc2)no1	none
CN1CCN(CC(=O)Nc2nc(-c3c[nH]c4ccccc34)cs2)CC1	none
CC(=O)Nc1ccc(C(=O)CN2CCN(c3ccccc3)CC2)cc1	none
COc1cccc(C(=O)Nc2cc(C(=O)NCc3ccc(C)cc3)ccc2N2CCC3(CC2)CC(c2cccc(Br)c2)=NO3)c1	CRFR2-BP antag 66
COc1ccc(CNC(=S)Nc2cccc(C)c2C)cc1	CRFR2-BP antag 51.6
CN(C)c1c([N+](=O)[O-])cc(N2C(=O)C=CC2=O)cc1[N+](=O)[O-]	PfG6PD inh 103
O=C1c2ccccc2NC(c2cn[nH]c2-c2ccc(Cl)cc2)N1O (stereo unspecified)	Cardio protect 67
Cc1cc(C(C2C(=O)CC(C)(C)CC2=O)C2C(=O)CC(C)(C)CC2=O)cc(C)c1OC(F)F	CRFR2-BP ag 58.7
CCOC(=O)C1CCN(C(=O)COC(=O)CSc2ccc([N+](=O)[O-])cc2)CC1	none
CC(C)(C)OC(=O)C[C@@H]1C/C=C\C[C@@H](CC(=O)N(CCO)Cc2ccccc2)C(=O)NC[C@H](c2ccccc2)OC1=O	Cardio protect 92
O=C1c2ccccc2C(=O)c2c(O)c(O)cc(O)c21	CRFR2-BP antag 52
O=C(Nc1ccc2c(c1)OCO2)c1cnn2c(C(F)(F)F)cc(-c3ccco3)nc12	Cardio protect 93
COc1ccc(-c2cn3cccc(C)c3n2)cc1F	none
O=C(OCc1ccccc1)C1=NNC2C(=O)N(Cc3ccccc3)C(=O)C12 (stereo unspecified)	none
COc1cccc2sc(Nc3nnc(-c4ccccc4Cl)o3)nc12	CRFR2-BP ag 76.6
O=C1c2ccccc2NC(c2ccccc2O)N1O (stereo unspecified)	Cardio protect 52
O=C(CSCc1ccc(Cl)cc1)N/N=C/c1c(Cl)cccc1Cl	none
Cc1ccc(S(=O)(=O)ON=C2CCN(S(=O)(=O)c3ccccc3)CC2)cc1	none
